A short description of assay [1]: compound effects on lung adenocarcinoma cell viability – A549, calcein-AM fluorescence, 48 h, basal, profiling panel (AID 1162). Also: test concentration not given here. Conditions: higher = more signal.
Assay [2] is described as follows: compound effects on differentiated 3T3-L1 adipocyte viability – cell-based, 3T3-L1 adipocytes, calcein-AM fluorescence, 48 h, basal, profiling panel (AID 1163). Also: test concentration not given here. The following applies: 3T3-L1 adipocytes viability, higher = more signal.
Assay [3] can be described thus: compound effects on hepatocellular carcinoma cell viability – HepG2, calcein-AM fluorescence, 48 h, basal, profiling panel (AID 1164). Also: test concentration not given here. Conditions: higher = more signal.
Assay [4] in a line: compound effects on multiple myeloma cell viability – MM1S, calcein-AM fluorescence, 48 h, basal, profiling panel (AID 1165).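 Also: viability of MM1S multiple myeloma cells under basal unstimulated conditions; test concentration not given here.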 The following applies: higher = more signal.
Assay [5] is described as follows: calcein-AM signal in unstimulated myeloma cells – cell-based, calcein-AM fluorescence, 48 h, PK04 Diversity Set, profiling panel (AID 1166).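 Also: cells grown under basal conditions without added stimulus; test concentration not given here.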 The following applies: RPMI8226 myeloma viability, higher = more signal.
A short description of assay [6]: JC-1 mitochondrial signal, unstimulated HepG2 cells – cell-based, JC-1 fluorescence, 24 h, 100 nL compound, profiling panel (AID 1167). Also: test concentration not given here. Conditions: HepG2 mitochondrial potential, higher = more signal.
Assay [7] is described as follows: JC-1 mitochondrial signal, unstimulated adipocytes – cell-based, JC-1 fluorescence, 3T3-L1 adipocytes, 24 h, 100 nL compound, profiling panel (AID 1168). Also: test concentration not given here. The following applies: JC-1 mitochondrial fluorescence, higher = more signal, called active from +8 up or from −8 down.
A short description of assay [8]: JC-1 mitochondrial signal, unstimulated myeloma cells – cell-based, JC-1 fluorescence, RPMI8226, 24 h, 100 nL compound, profiling panel (AID 1169). Also: test concentration not given here. The following applies: JC-1 mitochondrial potential fluorescence, higher = more signal.
The nature of assay [9]: JC-1 mitochondrial signal, unstimulated MM1S myeloma – cell-based, JC-1 fluorescence, 24 h, 100 nL compound, profiling panel (AID 1170). Also: test concentration not given here. Conditions: MM1S mitochondrial potential, higher = more signal.
The nature of assay [10]: resazurin metabolic signal in A549 cells – cell-based, resazurin fluorescence, 24 h, PK04 Diversity Set, profiling panel (AID 1171). Also: test concentration not given here. The following applies: A549 viability, higher = more signal, called active from +8 up or from −8 down. In general terms: Alamar Blue is a resazurin reagent that responds to reducing activity.
Assay [11] is described as follows: resazurin metabolic signal in HepG2 cells – cell-based, resazurin fluorescence, 24 h, PK04 Diversity Set, profiling panel (AID 1172). Also: test concentration not given here. The following applies: HepG2 viability, higher = more signal.
The nature of assay [12]: budding yeast growth changes without added modifier – OD600, strain BY4716, 24 h, basal condition, primary screen (AID 1173). The following applies: S. cerevisiae BY4716 growth, OD600, 24 h; higher = more signal, called active from +8 up or from −8 down.
The nature of assay [13]: viability profiling in MM1S myeloma cells – cell-based, resazurin fluorescence, basal, 24 h, PK04 Diversity Set, profiling panel (AID 1174). Also: test concentration not given here. Conditions: higher = more signal, called active from +8 up or from −8 down.
For assay [14], the target named is Dihydroorotate dehydrogenase (quinone), mitochondrial (Plasmodium falciparum (isolate 3D7)) (UniProt Q08210). The experiment in a line: inhibition of P. falciparum DHODH – biochemical, C-terminal His tag, absorbance 600 nm, primary screen (AID 1175).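 Also: recombinant parasite enzyme with a five histidine tag at its C terminus; test concentration not given here.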 The following applies: PfDHODH enzyme, DCIP absorbance 600 nm; higher = more signal, called active from +8 up or from −8 down.

Assay [15] is described as follows: growth modulation of vineyard yeast isolate – strain RM11-1a, OD600, basal, 24 h, primary screen (AID 1177).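 Also: cultures grown under basal conditions with no added stressor; test concentration not given here.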 Conditions: S. cerevisiae RM11-1a growth, OD600, 24 h; higher = more signal, called active from +8 up or from −8 down.
Assay [16] is described as follows: growth of efflux-deficient E. coli DRC39 – strain DRC39, OD650, 24 h, E. coli filamentation inducers, primary screen (AID 1178).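 Also: growth measured as culture turbidity by optical density at 650 nm; test concentration not given here.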 Conditions: E. coli DRC39 acrAB, higher = more signal, called active from +8 up or from −8 down.
The nature of assay [17]: growth of efflux-deficient E. coli DRC39 – strain DRC39, OD650, 48 h, E. coli filamentation inducers, primary screen (AID 1179).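 Also: screen aims at cell division blockers that make cells filament.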 The following applies: E. coli DRC39 delta-acrAB growth, higher = more signal, called active from +8 up or from −8 down.
Assay [18] in a line: viability profiling in RPMI8226 myeloma cells – cell-based, resazurin fluorescence, basal, 24 h, PK04 Diversity Set, profiling panel (AID 1180).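 Also: RPMI8826 multiple myeloma cell line at 5000 cells per well; test concentration not given here.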 The following applies: higher = more signal.
The target in assay [19] is E3 ubiquitin-protein ligase XIAP (Homo sapiens) (UniProt P98170). Kind of assay: small molecules binding XIAP protein – biophysical, small-molecule microarray, fluorescence 635 nm, primary screen (AID 1181).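 Also: score merges 667 nm emission and signal to noise over triplicate slides.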 The following applies: higher = more signal.

Molecules are shown by their SMILES. Activity calls are given as the source filed them.

Dihydroorotate dehydrogenase (quinone), mitochondrial (Plasmodium falciparum (isolate 3D7)), sequence (Q08210 whole entry, looked up): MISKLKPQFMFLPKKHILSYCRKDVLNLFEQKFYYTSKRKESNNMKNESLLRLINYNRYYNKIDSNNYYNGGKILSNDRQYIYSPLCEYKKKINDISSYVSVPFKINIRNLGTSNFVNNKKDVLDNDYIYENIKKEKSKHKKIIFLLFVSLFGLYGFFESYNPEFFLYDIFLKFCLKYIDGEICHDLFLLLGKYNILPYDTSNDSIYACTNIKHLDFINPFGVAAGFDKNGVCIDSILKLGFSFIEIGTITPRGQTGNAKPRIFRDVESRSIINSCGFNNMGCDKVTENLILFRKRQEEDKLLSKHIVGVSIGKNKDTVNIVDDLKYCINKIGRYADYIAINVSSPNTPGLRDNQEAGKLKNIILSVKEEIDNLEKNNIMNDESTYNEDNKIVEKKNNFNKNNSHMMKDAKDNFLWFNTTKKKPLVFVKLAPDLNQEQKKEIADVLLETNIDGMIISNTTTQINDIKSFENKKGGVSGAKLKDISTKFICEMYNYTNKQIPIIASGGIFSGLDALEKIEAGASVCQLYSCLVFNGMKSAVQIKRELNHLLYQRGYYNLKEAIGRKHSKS
E3 ubiquitin-protein ligase XIAP (Homo sapiens), sequence (P98170 whole entry, looked up): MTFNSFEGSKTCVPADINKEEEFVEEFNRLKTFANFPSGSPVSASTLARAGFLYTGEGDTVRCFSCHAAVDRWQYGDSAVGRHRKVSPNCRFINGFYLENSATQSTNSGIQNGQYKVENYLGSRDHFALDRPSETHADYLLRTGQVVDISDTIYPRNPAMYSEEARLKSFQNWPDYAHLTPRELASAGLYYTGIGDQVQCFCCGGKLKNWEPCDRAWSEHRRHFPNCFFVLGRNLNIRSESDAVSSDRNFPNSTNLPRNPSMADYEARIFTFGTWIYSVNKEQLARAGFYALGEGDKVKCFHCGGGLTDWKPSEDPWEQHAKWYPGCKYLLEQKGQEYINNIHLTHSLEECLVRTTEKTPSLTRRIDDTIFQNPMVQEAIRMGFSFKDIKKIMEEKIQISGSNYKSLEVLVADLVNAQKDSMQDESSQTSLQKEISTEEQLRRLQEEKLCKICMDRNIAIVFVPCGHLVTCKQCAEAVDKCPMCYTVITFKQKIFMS

Turning to `O=C(CS)NCCCCCNC(=O)[C@H]1C[C@H]2C(=O)N[C@@H](Cc3ccccc3)C(=O)N2[C@H]1c1ccc(O)cc1`, the z-score is -0.142 in [1]; 1.62 in assay [2]; -1.02 in [3]; -0.193 in assay [4]; 0.575 in [5]; 0.248 in assay [6]. Moreover, the z-score in [7] is 0.765 (inactive); in [8] it was -0.539; in assay [9] it was 0.368; in [10], 0.411 (inactive); in assay [11] it was 0.0833; in assay [12], 0.359 (inactive). Also, the z-score in assay [13] was 1.19 (inactive); in assay [15], 0.895 (inactive); in assay [16], 0.394 (inactive); in assay [17], 0.102 (inactive); in assay [18] it was 0.833. Also, the composite z-score was 0.44 (inactive) in [14] and 0.0123 in assay [19].
Consider `CO[C@H]1COC(=O)[C@H](Cc2ccccc2)NC(=O)CC=C[C@@H](C)[C@H](OC)COC(=O)CC=C[C@@H]1C`, for which the z-score was -0.0862 in assay [1]; -0.557 in [2]; 0.5 in [3]; 0.214 in assay [4]; 1.71 in assay [5]; 0.00562 in assay [6]. Moreover, the z-score in [7] is 0.954 (inactive); in [8], -0.791; in assay [9], 0.411; in assay [10] it was 0.174 (inactive); in assay [11], 0.471; in [12], -1.43 (inactive). For the same molecule, the z-score in [13] is 0.0446 (inactive); in assay [15] it was -1.06 (inactive); in assay [16], 0.373 (inactive); in assay [17], 0.53 (inactive); in [18], 0.562. Also, the composite z-score is 0.0048 (inactive) in assay [14] and 0.0525 in [19].
In the case of `C[C@H]1NC(=O)[C@@H](C)NC(=O)[C@@]23C(=O)N[C@@H](Cc4ccccc4)C2[C@H](C)[C@@]2(C)O[C@H]2C3/C=C/C/C=C\CNC1=O` (stereo partly specified), the z-score in assay [1] is 0.0575; in assay [2], 0.43; in [3] it was 0.205; in assay [4], -0.0933; in assay [5], -0.0009; in assay [6], 1.24. Also, the z-score was 0.408 (inactive) in assay [7]; -0.266 in assay [8]; 1.66 in assay [9]; 0.381 (inactive) in assay [10]; 0.0975 in [11]; -0.811 (inactive) in assay [12]. For the same molecule, the z-score in [13] is 1.02 (inactive); in [15], 0.776 (inactive); in [16] it was 2.33 (inactive); in [17] it was 1.58 (inactive); in assay [18], 1.02. For the same molecule, the composite z-score is 0.254 (inactive) in assay [14] and -0.198 in assay [19].
On to `C=CCN1C(=O)[C@]2(O[C@H](CCn3cc(CCO)nn3)[C@@H]([Si](C)(C)c3ccc(OC)cc3)[C@@H]2C)c2cc(NC(=O)c3ccc(OC)cc3)ccc21`, for which the z-score in assay [1] was -0.423; in assay [2] it was 0.727; in [3] it was -0.792; in assay [4], -2.7; in [5], -4.31; in assay [6], 3.04. For the same molecule, the z-score in [7] is 1.61 (inactive); in assay [8], -1.09; in [9] it was 0.122; in assay [10] it was -2.65 (inactive); in assay [11], -1.89; in assay [12], -2.6 (inactive). The z-score was -4.32 (inactive) in assay [13]; 1.23 (inactive) in assay [15]; 1.8 (inactive) in assay [16]; 0.797 (inactive) in [17]; -4.33 in assay [18]. In addition, the composite z-score in [14] is 1.31 (inactive); in assay [19], -0.104.
Take `CO[C@@H]1COC(=O)CC=C[C@@H](C)[C@H](OC)COC(=O)CC=C[C@H]1C`: the z-score is 0.275 in [1]; 0.793 in assay [2]; 1.14 in assay [3]; -1.03 in [4]; 0.834 in [5]; 0.692 in assay [6]. The z-score was 0.502 (inactive) in assay [7]; -0.793 in [8]; 1.21 in assay [9]; 0.756 (inactive) in assay [10]; 0.994 in [11]; -1.43 (inactive) in assay [12]. For the same molecule, the z-score was 0.176 (inactive) in [13]; -0.658 (inactive) in [15]; 0.642 (inactive) in [16]; 0.505 (inactive) in assay [17]; 0.854 in assay [18]. The composite z-score in [14] is -0.136 (inactive); in assay [19], 0.0891.
With `C=CCNC(=O)[C@H]1[C@@H]2C(=O)O[C@@H](c3ccccc3)[C@@H](c3ccccc3)N2[C@@H](c2ccccc2OCCO)[C@]12C(=O)N(C(=O)OCCOC)c1ccc(C#CCNC(N)=O)cc12`, the z-score in assay [1] is 0.883; in assay [2] it was 1.68; in assay [3] it was -0.127; in assay [4], -1.13; in [5], -0.66; in assay [6] it was 0.208. The z-score is 1.39 (inactive) in [7]; -0.711 in assay [8]; -0.616 in assay [9]; 1.13 (inactive) in assay [10]; 0.834 in assay [11]; 0.338 (inactive) in assay [12]. In addition, the z-score was 1.71 (inactive) in [13]; 1.04 (inactive) in assay [15]; 0.845 (inactive) in assay [16]; 1.06 (inactive) in [17]; 1.72 in assay [18]. Further, the composite z-score in assay [14] is -1.11 (inactive); in assay [19] it was -0.23.
Take `COc1ccc([Si](C)(C)[C@H]2[C@H](CC(=O)N3Cc4ccccc4C[C@H]3CO)O[C@@]3(C(=O)N(Cc4cccc(N5CCOC5=O)c4)c4ccccc43)[C@@H]2C)cc1`: the z-score in [1] is 0.443; in assay [2], 0.373; in assay [3], -0.632; in assay [4], -0.913; in [5], -0.727; in assay [6] it was 1.31. Besides, the z-score in assay [7] was 0.405 (inactive); in assay [8], -1.1; in [9] it was -0.223; in assay [10], -0.399 (inactive); in assay [11], -0.341; in assay [12], -2.22 (inactive). Besides, the z-score in assay [13] was -1.71 (inactive); in assay [15], 0.446 (inactive); in [16], 1.63 (inactive); in [17] it was 0.856 (inactive); in assay [18], -1.75. The composite z-score in assay [14] was -0.135 (inactive); in [19], 0.22.
As for `CCC(=O)[C@]12O[C@@]3([C@@H]4C(=O)OCC[C@@H]41)N(CC)C(C)=C(C(=O)OC)[C@@H](c1ccccc1)N3C2=O`, the z-score in assay [1] was 0.569; in [2], 1.77; in [3] it was 0.0496; in [4] it was -0.868; in assay [5], -1.8; in [6] it was 0.684. Moreover, the z-score in assay [7] was 0.112 (inactive); in assay [8] it was -0.537; in assay [9] it was 0.541; in [10], -0.257 (inactive); in assay [11] it was 0.121; in assay [12], -2.81 (inactive). The z-score in assay [13] is -0.01 (inactive); in assay [15], -0.805 (inactive); in [16], -0.772 (inactive); in assay [17], 0.09 (inactive); in assay [18], 0.74. Besides, the composite z-score in assay [14] is -0.191 (inactive); in assay [19], 0.0178.
Regarding `CCOC(=O)C[C@H]1[C@H](OC(=O)Cc2ccc3c(c2)OCO3)[C@@H](NC(=O)CC(C)C)c2cc(OCCCO)ccc2N1C(=O)c1ccccc1`, the z-score in [1] is 2.34; in assay [2], -0.148; in assay [3] it was 0.978; in assay [4], 0.532; in [5], 2.13; in assay [6], 1.78. Further, the z-score was 1.58 (inactive) in assay [7]; -0.0658 in [8]; 0.751 in assay [9]; 1.16 (inactive) in [10]; 1.05 in assay [11]; -1.05 (inactive) in [12]. The z-score in assay [13] is 0.548 (inactive); in assay [15], -0.606 (inactive); in [16] it was 2.13 (inactive); in assay [17], 1.65 (inactive); in assay [18], 0.458. Also, the composite z-score was 0.679 (inactive) in [14] and 0.0015 in [19].
